Laboratory results published in ChEMBL document CHEMBL4513216, “Probing the Open Global Health Chemical Diversity Library for Multistage-Active Starting Points for Next-Generation Antimalarials” (ACS Infect Dis, 2020).
Among all 69,000 compounds or so, about 8,600 (12%) showed an effect of 50% or more. Shown is part of a subset that was picked to be rich in strong results.

Test system: Plasmodium berghei
Assay: Screen against P. berghei liver stage (PbLuc), transformed with Luciferase, at 10uM
Type: functional, HepG2
Conditions: tested at 10 uM

Row | Structure (SMILES) | INHIBITION
1 | CC(C)Cc1cc(CNC(=O)c2ccccc2C2CCNC2)no1 (stereo not given) | 68.4%
2 | CCN(Cc1ccccc1)C(=O)c1cc(C2CCCN2C)ccn1 (stereo not given) | -31%
3 | CC(O)CN1CCN(Cc2coc(-c3ccc(Cl)cc3)n2)CC1 (stereo not given) | 47.1%
4 | CSc1ccc(CN(C(=O)c2cc(=O)[nH]c(=O)[nH]2)C2CC2)cc1 | 59.1%
5 | CC1=Nc2c(c(O)nn2C(C)C)C(c2cn(C)nc2C)S1 (stereo not given) | 33.3%
6 | Cc1ccc(O)c(CN(CCCn2ccnc2)Cc2ccc(C)s2)c1 | 79.7%
7 | Nc1nccc(C2CCN(CC3CC3)C2)n1 (stereo not given) | 20.2%
8 | Cc1cc(C)n(CC(=O)N2CCC(c3nc(C(C)C)no3)CC2)n1 | -6.42%
9 | c1csc(C2(NCc3csc(C4CC4)n3)CCCC2)n1 | -9.44%
10 | CC(=O)N1CCC2(CCCN(S(=O)(=O)c3ccccc3)C2)C1 (stereo not given) | -60.3%
11 | CC(CO)NC(=O)c1ccc(NCc2cc(C#N)ccc2F)cc1 (stereo not given) | 26.8%
12 | Cc1cc(C(=O)N2CCC3(CCC(=O)N(CC(N)=O)C3)CC2)ccc1O | -64.3%
13 | CCc1[nH]ncc1C(=O)N1CCCC(n2ccnc2C)C1 (stereo not given) | 7.12%
14 | NC(=O)CN1CCCN(C(=O)Cc2ccc(Br)cc2)CC1 | 54.4%
15 | CC[C@@H]1N(Cc2ccc(F)cc2)CCC[C@]12CCC(=O)N2C | 21.1%
16 | O=C(CN1CCCS1(=O)=O)Nc1ccc(OC2CCCC2)c(Cl)c1 | -6.94%
17 | COc1c(CNCc2ccc(CN(C)C)cc2)c(C)nn1C | -15.8%
18 | CCC(Cn1ccnc1)n1cnc2c(C)csc2c1=O (stereo not given) | 14.9%
19 | CCc1csc(CNc2cc(C)nc(-c3cccnc3)n2)n1 | 56.05%
20 | Cc1ccc(NC2CCN(C(=O)c3c(C)nn(C)c3Cl)CC2)nn1 | 1.45%
21 | CC(C)c1nnc(NC(=O)NC2CCOc3ccccc32)s1 (stereo not given) | 32.2%
22 | Cc1ccc(CN2CC[C@H]3[C@H](CC(Cn4cccn4)N3C)C2)s1 (stereo not given in full) | 25.3%
23 | O=C(Nc1ccccc1N1CCOC1=O)N1CCc2sccc2C1 | 18.4%
24 | O=C(c1ccco1)N1C[C@H]2CCCN(Cc3ccc(F)cc3)[C@H]2C1 | 29.4%
25 | CN(C)C(=O)NC1COC2(CCN(Cc3ccc(Cl)c(F)c3)CC2)C1 (stereo not given) | 39.2%
26 | CN(Cc1nnc2n1CCC2)S(=O)(=O)c1cc(Br)ccc1Br | 30.9%
27 | O[C@]12CCNC[C@H]1CN(c1ncccc1Cl)CC2 | 7.6%

Row | Structure (SMILES) | INHIBITION
28 | COc1ccc(S(=O)(=O)N2CCC[C@@H]3CN(C(=O)C4CC4)C[C@@H]32)cc1 | 54%
29 | CCc1nnsc1C(=O)N(C)Cc1nnc2n1CCC2 | 22.9%
30 | CCc1nnc2n1CCN(Cc1cc(Cl)c3c(c1)OCCO3)C2 | 10.235%
31 | CC(=O)Nc1ncc(S(=O)(=O)Nc2ccc3c(c2)OCCO3)s1 | 81.4%
32 | CCOC(=O)N1CCN(c2nc(NC)c3ccccc3n2)CC1 | 45%
33 | CC(=O)NCC(=O)N1CCN(CCN(C)C)c2ncccc2C1 | 6.79%
34 | COc1ccccc1-c1ccc(NCc2cn3c(n2)SCC3)nn1 | 9%
35 | CSCCC(C)(O)CNC(=O)c1ccsc1 (stereo not given) | 8.61%
36 | CC(C)C[C@H](NC(=O)N1CCC(Cc2ccccc2)CC1)C(=O)O | 43.4%
37 | Cc1cc(N2CCCN3CCC[C@H]3C2)n2nc(C)c(C)c2n1 | 48.1%
38 | O=C(NCCOc1ccc(C(F)(F)F)cn1)c1ccoc1 | 57.5%
39 | NC(=O)COc1ccc(C2NC(=O)CN2Cc2ccc(Br)cc2)cc1 (stereo not given) | 15.9%
40 | Cc1ccc(CN2CCO[C@H]3[C@@H](OCc4cccnc4)CC[C@@H]32)o1 | 15.6%
41 | O=C(O)c1ccc(=O)n(CC(c2ccc(Cl)cc2)N2CCCCCC2)c1 (stereo not given) | 10.8%
42 | CCNC(=O)c1ncn2c1CN(C)S(=O)(=O)c1ccccc1-2 | -1.53%
43 | COCCCNC(=O)Nc1ccc(-n2cncn2)c(C(F)(F)F)c1 | -37.55%
44 | O=C(NC[C@]1(O)CN(Cc2ncccc2F)C[C@H]1O)c1cc[nH]n1 | 40.4%
45 | CN(C)C(=O)COC1COC2(CCN(CC3CCOCC3)CC2)C1 (stereo not given) | 12.2%
46 | Cc1ccc(CN2CCC3(CC2)C(=O)N(CC(C)C)CCN3C)o1 | 39.5%
47 | Cc1cn2c(n1)CCC(NC(=O)CCC1CC1)C2 (stereo not given) | 26.9%
48 | CC(=O)N1CC(=O)N(c2cnn(C)c2)CC12CCN(Cc1ccco1)C2 (stereo not given) | 29.7%
49 | CN(CC(=O)NC(C)(C)C)C(=O)C1CC(c2cccc(F)c2)=NO1 (stereo not given) | -29.1%
50 | O=S(=O)(N1CCCC1)N1CCCCC1CCc1ccccc1 (stereo not given) | 31.8%
51 | CC(C)NC(=O)N1CCC2(CC1)Cc1ccccc1CNC2=O | 29.5%
52 | CC(C)C(C)(O)CNc1cccc(F)c1C#N (stereo not given) | -23.8%
53 | COc1ncc(NC(=O)Nc2cc(C)ccc2OC)cn1 | 42.6%
54 | CN(CCCNC(=O)c1ccccc1OCC(N)=O)CC(F)(F)F | -52.1%

Row | Structure (SMILES) | INHIBITION
55 | CN(c1ccc(CNc2ccc(Cl)cn2)cc1)S(C)(=O)=O | -95.7%
56 | COc1ccc(-c2nc(CN3CCCS3(=O)=O)co2)cc1 | -91.4%
57 | CCn1c(C)nnc1SCCn1cc(-c2ncc[nH]2)nn1 | 7.1%
58 | COc1ccc2c(c1)OCC(Cc1ccnc(N)n1)C2 (stereo not given) | 11%
59 | Cc1ccc(CN2CCc3onc(C(=O)NC(C)C)c3C2)o1 | 45.4%
60 | O=C(c1cscn1)N1CCC2(COc3ncccc3S(=O)(=O)N2)C1 (stereo not given) | 48.2%
61 | Cc1n[nH]cc1CNCc1ccnc(OCC(F)(F)F)c1 | 28.5%
62 | COCCN1CCC(CNC(=O)Nc2ccc(SC(F)(F)F)cc2)C1 (stereo not given) | 66.5%
63 | CCOc1ncccc1NC(=O)N1CCN(Cc2ccncc2)CC1 | 18.75%
64 | CN(Cc1nc(-c2ccoc2)no1)C1CCCN(c2cccnn2)C1 (stereo not given) | 7.12%
65 | Cc1noc(C)c1CCC(=O)Nc1ccn(C)n1 | 71.2%
66 | COCCN1CCC(Nc2ccc(C#N)cc2F)CC1 | 21.7%
67 | CCCc1cncnc1N1CCC(NCc2ccncc2)CC1 | 49.1%
68 | CN1CCN(c2cc(CNCc3cccc4c3OCO4)ccn2)CC1 | 73.9%
69 | CC(C)(C)NC(=O)Cn1c(=O)n(Cc2ccco2)c2ncccc21 | 61.9%
70 | Cc1cccc(-c2nccnc2C2CCCN(C)C2)c1C (stereo not given) | 35.2%
71 | Cc1ccc(C(=O)N2CC[C@@H]3[C@H]2CCC(=O)N3c2ccccc2)o1 | 31.8%
72 | C1CCC(c2nnc3sc(C4CCCO4)nn23)C1 (stereo not given) | 49.4%
73 | Cc1ccc(C(CNC(=O)c2cc(CC(C)C)nn2C)N(C)C)cc1 (stereo not given) | -28.8%
74 | COc1ccccc1NC(=O)c1cc2c([nH]c1=O)CCCC2=O | -15.9%
75 | CN(C)[C@H]1CN(C(=O)c2ccc3sc4c(c3c2)CCNC4=O)C[C@@H]1O | -26%
76 | Cc1cc(CN(C)CC2CCCCC2)no1 | 23.1%
77 | COc1cccc(OC)c1-c1ccnc2cc(CC(=O)NC3CC3)nn12 | 39.7%
78 | CCOc1cc(F)ccc1NC(=O)N(C)Cc1cnn(C)c1 | 4.71%
79 | CCc1nnc(Sc2nn3cc(C)nc3s2)n1C | -9.8%
80 | CN(C)c1ncc(-c2cccc(C(N)=O)c2)c(C2CNCCO2)n1 (stereo not given) | 17.3%
81 | CC(C)(C#N)c1ccccc1CN1CCC(N2CCCC2=O)CC1 | 57.7%

Row | Structure (SMILES) | INHIBITION
82 | Cc1ccccc1C1(CNC(=O)NCCc2nnc3n2CCC3)CC1 | -25.3%
83 | CN1CCN(Cc2cn3c(n2)CN(Cc2ccccn2)CC3)CC1 | 24.9%
84 | CN1CCC(N(C)CCC(=O)N2CCC(CCc3ccccc3)CC2)C1 (stereo not given) | 74.3%
85 | c1cn(CCc2c[nH]cn2)c(-c2cc(CN3CCCC3)cs2)n1 | 60%
86 | CCn1ncnc1C1CC(=O)NCc2nc(N3CCCC3)sc21 (stereo not given) | -32.5%
87 | CN(C)C[C@H]1CC[C@@H](Cc2ccc3c(cnn3C)c2)O1 | 32.4%
88 | Cc1ccc(C)c(S(=O)(=O)NC(=O)c2ccc(C)[nH]c2=O)c1 | 52.3%
89 | CNC(=O)NC(=O)CN1CCN(CC2CC2)c2ccccc21 | 46.4%
90 | O=C(c1ccc(F)c(Br)c1)N1CCCN2CCCC2C1 (stereo not given) | 59.4%
91 | COC1CCN(C(=O)c2ccccc2NCc2cccnc2)CC1 | -30%
92 | CN(C)[C@@H]1CN(C(=O)CCc2ccccc2)[C@@H]2CCCO[C@H]12 | 8.66%
93 | Cc1ccnc(NCc2cn3nc(C)sc3n2)n1 | 65.2%
94 | Cn1cc(C(=O)N[C@@H]2CN(Cc3cccs3)[C@@H]3CCCO[C@@H]32)cn1 | 15.1%
95 | Cc1ccc(N2CCCc3sc(C(=O)NCC4CCCO4)nc32)nn1 (stereo not given) | 15.4%
96 | CN(Cc1ccc(CCC(C)(C)O)cc1)Cc1cccc(O)c1 | 22.5%
97 | CCS(=O)(=O)NC(CCSC)C(=O)Nc1cccc(C)c1C (stereo not given) | 26.9%
98 | COC(=O)c1cccc(NS(=O)(=O)c2cnc(NC(C)=O)s2)c1 | 22.9%
99 | Cc1ccc2cc(CNCCCN3CCOCC3)c(=O)[nH]c2c1C | -5.71%
100 | COCCN1CCC(Cc2cnc(-c3ccccc3C(=O)O)cn2)CC1 | 53%
101 | CN(Cc1ccccc1)C(=O)CN1CCCCC1Cn1cncn1 (stereo not given) | 25.6%
102 | CCN1CC(=O)NCC12CCN(C(=O)c1ccco1)C2 (stereo not given) | 1.34%
103 | Cc1cccc(N(CCC(N)=O)C(=O)c2ccnc(C)n2)c1 | 50.5%
104 | Cc1nc(CN2CCN(C(=O)COCc3ccccc3)CC2)no1 | 4.2%
105 | CS(=O)(=O)CCSc1cccc(C#N)c1 | 7.84%
